The values below come from PubChem BioAssay AID493191 (Broad Institute, 2011).

The campaign covered roughly 1,300 compounds. About 330 (25%) were called active. No rule for the calls is given here. These entries were drawn from the full list. Entries with a potency or affinity are not part of this list.

The assay in a line: MALME3 melanoma cell viability loss, dose response, orthogonal assay for MITF inhibitor project, CellTiter-Glo, cherry-picked (AID 493191). The conditions noted are these: CellTiter-Glo luminescence, 24 h; series mostly up to 35 µM.
`CCOc1ccc(C(=O)N2CCc3ccccc32)cc1`: the compound was called inactive. For `N#C/C(=C\c1cccs1)C(=O)NCC1CCCO1` (configuration not stated), the call was inactive.

Take `CN1CCN(CCCOc2ccc(-c3ccccc3)cc2)CC1`: the outcome was inactive. For `Cc1ccc2oc(=O)n(CCCOc3ccccc3)c2c1`, the compound was classed as inactive. Take `CN(C)Cc1c(O)ccc2c1O/C(=C\C=C\c1ccccc1)C2=O`: the compound was called inactive.

`Cc1ccccc1OCc1nc2c3cnn(C)c3ncn2n1`: the result was inactive. Then `CC(=O)NC1=C(N(C)C2CCS(=O)(=O)C2)C(=O)c2ccccc2C1=O` (configuration not stated), with “inactive”.

Turning to `CCCCC1C(=O)N(c2ccccc2)N(c2ccc(O)cc2)C1=O` (configuration not stated), the compound was classed as inactive.

Turning to `O=C(COc1ccc2c(c1)CCC2)N1CCc2ccccc21`, the call was inactive. The result for `O=C(CCl)N(c1ccccc1)C1CCS(=O)(=O)C1` (configuration not stated) reads “inactive”; that for `O=C(Nc1ccccc1)NN(C(=O)CCl)c1ccccc1`, “inactive”. For `CN(C)c1ccc(/C=N/N2CCN(c3ccccn3)CC2)cc1`, the result was inactive. As to `Cc1ccc(NC(=O)C2CCN(S(=O)(=O)c3c(C)noc3/C=C/c3ccco3)CC2)nc1`, the compound was classed as inactive. As for `CCN=c1scc(-c2ccco2)n1/N=C/c1ccc(O)cc1`, the compound was called inactive. On to `Cc1ccc(S(=O)(=O)Nc2cccc3cccnc23)cc1`, for which the compound was called inactive. The result for `NC(=O)C1CCN(C2=C(NS(=O)(=O)c3ccc(Br)cc3)C(=O)c3ccccc3C2=O)CC1` reads “inactive”. The result for `Cc1ccc(C(CNS(=O)(=O)c2ccc(Br)cc2)N2CCN(C)CC2)cc1` (configuration not stated) reads “inactive”; that for `O=C(/C=C/c1ccc2c(c1)OCCO2)c1ccccc1`, “inactive”. Then `O=C(NC1=NCCS1)c1ccc(Cl)c(Cl)c1`, with “inactive”; and `CC(C)c1ccc(C(=O)Nc2cccnc2)cc1`, with “inactive”; and `O=C(NCc1ccccc1)NC1(C(=O)Nc2ccc3c(c2)OCCO3)CCCCC1`, with “inactive”. `COc1ccc(-n2cc(-c3ccc(C)cc3)[n+]3c2SCC3)cc1`: the call was inactive. Then `COc1cc(SC)ccc1C(=O)Nc1nc(C)cs1`, with “inactive”; and `O=C(Nc1ccc(Br)cc1)c1ccc2c(c1)OCO2`, with “inactive”. The result for `O=C(CSc1nc2ccccc2[nH]1)c1ccc2c(c1)OCO2` reads “inactive”; that for `Cc1cccc(NC(=O)c2cnn(-c3ccccc3)c2C)c1C`, “inactive”.

Regarding `CCc1nc2oc3ccc(C)cc3c(=O)c2cc1C(=O)OC`, the outcome was inactive. For `O=C(N/N=C/C(Cl)=C\c1ccccc1)c1cccs1`, the result was inactive.

`O=C(NCc1ccco1)c1nc2c(nnn2Cc2ccccc2Cl)c(=O)[nH]1`: the compound was called inactive. Then `CCOc1ccc(N=C(C)C2=C(O)c3ccccc3C2=O)cc1`, with “inactive”; and `Nc1nnc(/C=C/c2ccccc2Cl)s1`, with “inactive”.

Take `O=C(NCC1CCCO1)c1cc(-c2ccc(Cl)cc2Cl)on1` (configuration not stated): the result was inactive. The result for `CS/C(N)=N/N=C/c1ccc2c(c1)OCO2` reads “inactive”. Then `CN(C)c1nc(-c2ccccn2)nnc1-c1ccccc1`, with “inactive”; and `O=C(/C=C/c1ccc(Cl)c([N+](=O)[O-])c1)c1ccc(O)cc1`, with “inactive”. Then `O=C(c1ccc(S(=O)(=O)Cc2ccccc2Cl)c([N+](=O)[O-])c1)N1CCN(c2ccccn2)CC1`, with “inactive”.

Take `COc1ccc(/C=C2\SC(=S)N(CCCC(=O)NNC(=O)c3ccccc3O)C2=O)cc1`: the compound was classed as inactive. Consider `N#C/C(=C(/O)CCl)c1nc2ccccc2[nH]1`, for which the compound was called inactive. The result for `COc1ccc(O)c(/C=N/NC(=O)c2ccc(CSc3nc(C)cc(C)n3)cc2)c1` reads “inactive”; that for `COc1nc(NC2CCCCC2)nc(NC(C)(C)C)n1`, “inactive”; that for `O=C(CCCc1ccccc1)Nc1cccc(C(=O)O)c1`, “inactive”. Take `CCOC(=O)c1[nH]cnc1N=Nc1c(O)ccc2ccccc12`: the compound was called inactive. Then `O=C1N=C(N2CCOCC2)S/C1=C\C=C/c1ccccc1`, with “inactive”. The result for `Cc1nc(-c2ccccn2)sc1C(=O)Nc1ccc(F)cc1F` reads “inactive”; that for `O=C(O)c1cc(N/N=C/C(Cl)=C/c2ccccc2)ccc1Cl`, “inactive”. The result for `C=CCNC(=O)c1ccc2nc(Cc3ccc(OC)cc3)oc2c1` reads “inactive”.

Turning to `CN(C)CCNC(=O)/C(=C/c1ccc(-c2ccc(Cl)cc2)o1)NC(=O)c1ccccc1`, the compound was called inactive. Then `Cc1ccc(C(=O)N/C(=C\c2ccc(-c3ccccc3[N+](=O)[O-])o2)C(=O)NCCN(C)C)cc1`, with “inactive”. Then `Cc1ccc(C(=O)N/C(=C\c2ccc(-c3ccccc3[N+](=O)[O-])o2)C(=O)NCCCN(C)C)cc1`, with “inactive”; and `CCOc1ccc(-n2c(-c3ccc(OC)cc3)c[n+]3c2CCCCC3)cc1`, with “inactive”; and `CCN(CC)C(=O)CCCOc1ccc(Cl)cc1Cl`, with “inactive”.

As to `Cc1nc2nc(C)c(NS(=O)(=O)c3ccc4c(c3)CCCC4)c(=O)n2[nH]1`, the compound was called inactive. The result for `Cc1cccnc1NC(=O)NC(=O)c1ccc(C(C)(C)C)s1` reads “inactive”; that for `N#Cc1c(NC(=O)CSc2ncn[nH]2)sc2c1CCCCC2`, “inactive”; that for `N#Cc1c(NC(=O)CSc2ncn[nH]2)sc2c1CCCC2`, “inactive”. For the compound `Cn1nnnc1Sc1ncnc2scc(-c3cccs3)c12`, the compound was classed as inactive. The result for `Cc1ccc(-c2nc(-c3ccncc3)no2)cc1C` reads “inactive”; that for `CCN(CC)S(=O)(=O)c1cccc(C(=O)N/N=C(\C)c2ccc(O)cc2O)c1`, “inactive”; that for `O=C(Nc1cccnc1Cl)c1cc(-c2ccco2)on1`, “inactive”.

Regarding `COc1cc(CN2CCC(C(=O)NCCC(C)C)CC2)ccc1OCc1ccccc1`, the outcome was inactive. Then `O=C(Nc1ccc(Nc2ccncc2)cc1)c1ccc([N+](=O)[O-])cc1`, with “inactive”; and `O=C(Nc1ccc(Cl)cc1)N1CC=CCC1`, with “inactive”. `COc1ccc2oc(=N)c(C(=O)Nc3ccccc3Cl)cc2c1`: the result was inactive. For `CCCCOc1ccc(-c2nnn(C(C)(C)C(=O)OC)n2)cc1`, the call was inactive. On to `CC1=C/C(=N\NC(=S)Nc2cccnc2)CC(C)(C)C1`, for which the outcome was inactive. Take `COc1cccc(/C=N/Nc2ncnc3c2ncn3Cc2ccccc2)c1O`: the compound was called inactive. Then `COc1ccc(/C=N/N=C2/SCC(=O)N2Cc2ccccc2)cc1`, with “inactive”; and `N#Cc1ccc(-c2cccnc2)nc1SCC(=O)c1ccccc1`, with “inactive”; and `O=C(c1ccc([N+](=O)[O-])s1)N1CCCc2ccccc21`, with “inactive”. With `COc1ccccc1N1CCN(/N=C/c2ccc([N+](=O)[O-])cc2)CC1`, the compound was called inactive. The result for `O=Cc1ccc(N2Cc3ccccc3C2)cc1` reads “inactive”. On to `COc1ccccc1N1CCN(/N=C\c2ccccc2)CC1`, for which the result was inactive. With `Cc1ccc(-c2cc3onc(-c4ccccc4)c3c(=O)n2C)cc1`, the compound was called inactive. For the compound `CC(=O)CSc1ccc(-c2nc3cc(C)c(C)cc3[nH]2)cn1`, the outcome was inactive. With `O=C(O)c1ccc(Nc2nc3c(s2)CCCC3)cc1`, the compound was classed as inactive.

`CC(C)(C)c1ccc(-c2noc(CCC(=O)NCc3ccco3)n2)cc1`: the compound was called inactive. Regarding `Cc1ccc(C(=O)Nc2ccccc2Cl)cc1`, the outcome was inactive.

`Cc1ccc(OCCCCN2CCCCC2)c(Br)c1`: the compound was called inactive. As for `COc1ccc(Br)cc1C(C[N+](=O)[O-])c1c(N)n(C)c(=O)n(C)c1=O` (configuration not stated), the result was inactive. For the compound `Cc1ccc2nc(NC(=O)CCCC(=O)O)sc2c1`, the compound was classed as inactive. Regarding `CN(C)CCCN(C(=O)c1ccc(Cl)s1)c1nc2cc3c(cc2s1)OCO3`, the outcome was inactive. Then `CN(Cc1ccccc1)C1=CC(=[N+]2CCCC2)CC(C)(C)C1`, with “inactive”; and `CN(C)c1cc[n+](CC(=O)c2ccc(-c3ccccc3)cc2)cc1`, with “inactive”; and `CCN(CC)Cc1c(O)ccc2c1O/C(=C\C=C\c1ccccc1)C2=O`, with “inactive”.

For the compound `CN(CC(=O)N1CCCCCC1)S(=O)(=O)c1ccccc1`, the compound was called inactive. Consider `Cc1cc(C)c2ccc(N)nc2c1O`, for which the outcome was inactive. For the compound `CN(C)c1ccc(/C=C/c2cccc[n+]2[O-])cc1`, the call was inactive. Regarding `O=C(CCl)Nc1cn(-c2ccccc2)nc1-c1ccccc1`, the outcome was inactive. Then `Cc1nn2c(N)c(-c3ccccc3)cnc2c1-c1ccccc1`, with “inactive”. As to `Brc1ccc(-c2cn3cccnc3n2)cc1`, the compound was called inactive. The result for `CC1CCCC(C)N1CCCNC(=O)c1cc2c(s1)-c1ccccc1OC2` (configuration not stated) reads “inactive”; that for `O=C(/C=C\Nc1ccc2c(c1)OCO2)c1ccccn1`, “inactive”.

On to `CCN(CC)S(=O)(=O)c1cccc(C(=O)N/N=C/c2ccc([N+](=O)[O-])o2)c1`, for which the outcome was inactive. On to `CC1CN(N=Cc2ccc([N+](=O)[O-])o2)C(=N)O1` (configuration not stated), for which the call was inactive.

On to `O=[N+]([O-])c1ccc(/C=N/Nc2ccnc3cc(Cl)ccc23)o1`, for which the outcome was inactive.

In the case of `CC(C)C(NC(=O)OCc1ccccc1)C(=O)OCC(=O)N1CCCCC1` (configuration not stated), the compound was called inactive. As to `O=C(NC(=S)NCc1ccccc1)c1ccccc1`, the compound was called inactive. Turning to `CCOc1ccc(-n2c(O)c(/C=N/Nc3nc(C)cc(C)n3)c3ccccc3c2=O)cc1`, the compound was called inactive. Regarding `COc1ccc(Nc2oc(-c3ccc(OC)cc3)nc2C#N)cc1`, the outcome was inactive.

`O=C(N/N=C/c1ccccc1)c1ccco1`: the call was inactive. With `CC1CCN(C(=O)c2cc3ccccc3o2)CC1`, the compound was called inactive.

For `Cc1cc(C(=O)N/N=C/c2ccc([N+](=O)[O-])o2)c(C)o1`, the compound was classed as inactive. For `O=C(Nc1nc2ccccc2s1)Nc1ccc(F)cc1F`, the outcome was inactive.

`O=C(Nc1cnc2ccccn2c1=O)c1ccc(F)cc1`: the outcome was inactive. Turning to `O=C(N/N=C/c1cccc(Oc2ccc([N+](=O)[O-])cc2[N+](=O)[O-])c1)c1cncc(Br)c1`, the result was inactive. Then `COc1cccc(/C=N/Nc2nc3ccccc3[nH]2)c1OC`, with “inactive”; and `C[C@H]1CCC[C@]2(C)C[C@H]3OC(=O)C(CN4CCCCCC4)[C@H]3C=C12` (some centres not stated), with “inactive”. Regarding `O=C(COC(=O)C1=COCCO1)Nc1c(F)cccc1F`, the outcome was inactive. Then `COc1cc(NC(=O)COc2cc(O)c3c(c2)OC(C)(C)CC3=O)cc(OC)c1OC`, with “inactive”; and `O=C(Nc1ccccc1Cl)Nc1cccc2cccnc12`, with “inactive”; and `O=C(N/N=C/c1cc(Br)ccc1O)c1ccncc1`, with “inactive”.

As for `O=C(CCCCC(=O)NN=Cc1ccccc1O)NN=Cc1ccccc1O`, the compound was called inactive. The result for `Cn1cccc1-c1cc(C(=O)N/N=C/c2cc(Br)ccc2O)[nH]n1` reads “inactive”; that for `Oc1ccccc1/C=N/Nc1cccc2cccnc12`, “inactive”. For the compound `Cc1nc(NC(=O)C2CC2)sc1C(=O)Nc1ccccc1Cl`, the result was inactive. The result for `COc1ccc(C(=O)/C=C(\C)Nc2ccc3c(c2)OCO3)cc1` reads “inactive”; that for `COc1cc(C2C(C#N)=C(N)Oc3cc4c(cc32)OCO4)cc(OC)c1OC` (configuration not stated), “inactive”.
